Measurements from PubChem BioAssay (NCATS).
Several values for one entry are separate records, joined by “and”; a condition that tells them apart may be missing. Equal entries are not always repeated. Results filed as inconclusive are left out. Activity calls are given as the source filed them. Unless noted, calls come from the whole dose curve.

Experiments:
[1] = target: Androgen receptor (Homo sapiens) (UniProt P10275); assay: qHTS assay for small molecule agonists of androgen receptor signaling (AID 588515; active = well fitted curve in the direction sought with a large enough effect in the signal ratio, with a control signal flat; the % refers to the signal ratio; note: % is set by controls: 0 for no effect and ±100 for the full control effect); details: AR-UAS-bla HEK293, beta-lactamase ratio, agonist 16 h; stronger effect = higher value
Method in brief: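 EC50 and efficacy came from Hill fits of titrations (up to 92 uM) normalized to 30 nM R1881 as 100% and DMSO as 0%. Compound exposure was 16 h at 37 C on AR-UAS-bla HEK293 cells, with a 405/460/530 nm CCF4 fluorescence read.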

[2] = target: Bile acid receptor (Homo sapiens) (UniProt Q96RI1); assay: qHTS assay for small molecule agonists of farnesoid X receptor signaling (AID 588527); details: HEK293T FXR-UAS-bla, beta-lactamase ratio, 16 h; activation: stronger effect = higher value;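 note: series mostly up to about 77 µM; 0% = vehicle basal and 100% = reference agonist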
Method in brief: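 FXR-UAS-bla HEK293T, 10% dialyzed FBS; cpds up to 92 uM titration, 16 h 37 C; CCF4 dye 2 h RT; fluorescence. Normalized to chenodeoxycholic acid 100 uM (100%) and DMSO (0%); Hill fit gives EC50, efficacy.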

[3] = target: Vitamin D3 receptor (Homo sapiens) (UniProt P11473); assay: qHTS assay for small molecule agonists of vitamin D receptor signaling (AID 588543);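 note: 0% = DMSO basal and 100% = reference agonist control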
Method in brief: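 β-lactamase reporter, VDR-UAS-bla HEK293T, agonist mode. Cells plated 5 h at 37 °C, compound titration 16 h at 37 °C, CCF4 dye 2 h RT, ratio 460/530 nm. Hill fit → EC50, efficacy vs 50 nM 1α,25-(OH)2D3.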

[4] = target: Thyroid hormone receptor beta (Homo sapiens) (UniProt P10828); assay: qHTS assay for small molecule agonists of thyroid hormone receptor beta signaling (AID 588545);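 note: 0% = DMSO only and 100% = 10 nM T3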
Method in brief: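 Efficacy and EC50 values derive from Hill fits of qHTS titration data, normalized to 10 nM T3 and DMSO-only wells. HEK 293 reporter cells were stimulated for 18 hrs at 37 C, with beta-lactamase activity measured by CCF4 fluorescence.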

[5] = qHTS assay for small molecule agonists of the antioxidant response element (ARE) signaling pathway (AID 651741; active = well fitted activation curve with a large enough effect in the signal ratio; the % refers to the signal ratio; note: potency is the fitted concentration of half-maximal effect; for activation: % of control where 0% means no effect)
Method in brief: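 CellSensor ARE-bla HepG2 cells (2,000/well) carrying ARE-driven beta-lactamase, exposed 16 h at 37 C. LiveBLAzer B/G FRET substrate added for 2 h at room temperature; fluorescence intensity read.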

[6] = target: Tumor necrosis factor (Homo sapiens) (UniProt P01375); assay: qHTS assay to identify small molecules that stimulate Tumor Necrosis Factor-alpha (TNF-alpha) secretion (AID 651757; active = well fitted curve in the direction sought with a large enough effect in the signal ratio; the % refers to the signal ratio; note: potency is the fitted concentration of half-maximal effect)
Method in brief: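 THP-1 cells (3000/well) exposed to compounds 17 hrs at 37 C. Secreted TNF-alpha detected by HTRF with cryptate- and XL665-labeled anti-TNF-alpha antibodies after 3 hr at room temperature.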

[7] = qHTS assay for small molecule agonists of the antioxidant response element (ARE) signaling pathway measured by Nrf2-dependant transcriptional activity (AID 720636; active = well fitted curve in the direction sought with a large enough effect in the repeat runs; an effect the other way counts as inactive or inconclusive;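 note: HepG2 cells with an ARE-driven luciferase reporter; % of control where 0% means no effect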)
Method in brief: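 Reporter gene assay, HepG2 ARE-luc: 16 hr compound, 37 C, 5% CO2; read-out luciferase luminescence.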

[8] = target: Bile acid receptor (Homo sapiens) (UniProt Q96RI1); assay: qHTS assay for small molecule antagonists of farnesoid X receptor signaling (AID 588526); note: % is set by controls: 0 for no effect and ±100 for the full control effect
Method in brief: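 Antagonist mode: titrated compounds tested against chenodeoxycholic acid stimulation (normalized to 50 uM CDCA and DMSO) in GeneBLAzer HEK293T cells for 16 h. Beta-lactamase read by CCF4 fluorescence; IC50 from Hill fits.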

[9] = target: Glucocorticoid receptor (Homo sapiens) (UniProt P04150); assay: qHTS assay for small molecule agonists of glucocorticoid receptor signaling (AID 588532; active = well fitted curve in the direction sought with a large enough effect in the signal ratio, with a control signal flat; the % refers to the signal ratio;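 note: 100% = dexamethasone at 0.1 µM and 0% = DMSO only wells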); details: HeLa MMTV-bla, beta-lactamase ratio, agonist, 18 h; activation: stronger effect = higher value, percent of dexamethasone control, DMSO zero
Method in brief: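 HeLa GRE-bla reporter cells; 18 h compound exposure at 37 C; 2 h CCF4 loading at room temperature; fluorescence at 460 and 530 nm; EC50 by Hill equation.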

[10] = target: Glucocorticoid receptor (Homo sapiens) (UniProt P04150); assay: qHTS assay for small molecule antagonists of glucocorticoid receptor signaling (AID 588533; active = well fitted inhibition curve with a large enough effect in the signal ratio, with a control signal flat, not every such curve was filed as active; the % refers to the signal ratio; note: % is set by controls: 0 for no effect and ±100 for the full control effect)
Method in brief: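 Antagonist-mode qHTS: compound titrations added to GRE-bla HeLa cells, then dexamethasone 2 nM final; 18 h, 37 C. CCF4 FRET fluorescence normalized to dexamethasone and DMSO; IC50 from Hill fit.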

[11] = qHTS assay for small molecule antagonists of peroxisome proliferator-activated receptor delta signaling (AID 588535; active = well fitted inhibition curve with a large enough effect in the signal ratio, with a control signal flat, not every such curve was filed as active; the % refers to the signal ratio;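 for max response: cells co-treated with a PPAR-delta agonist as stimulator during compound exposure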); details: HEK293T PPARd-UAS-bla, beta-lactamase FRET ratio, 18 h; 460 nm channel
Method in brief: (§1)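 Antagonist-mode beta-lactamase reporter (GeneBLAzer PPAR-delta-UAS-bla) in HEK293T cells, 2% charcoal/dextran FBS, 4000 cells/well. Compound titrations, 18 h at 37 C; CCF4 ratio read, IC50 and efficacy from Hill fits.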

[12] = target: Peroxisome proliferator-activated receptor delta (Homo sapiens) (UniProt Q03181); assay: as above
Method in brief: as §1

[13] = target: Peroxisome proliferator-activated receptor gamma (Homo sapiens) (UniProt P37231); assay: qHTS assay for small molecule agonists of peroxisome proliferator-activated receptor gamma signaling (AID 588536; active = well fitted curve in the direction sought with a large enough effect in the signal ratio, with a control signal flat, not every such curve was filed as active; the % refers to the signal ratio;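 note: 0% = DMSO basal wells and 100% = rosiglitazone at 2 µM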)
Method in brief: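 PPAR-gamma-UAS-bla HEK293 cells in medium with 1% charcoal/dextran-treated FBS were exposed to compounds for 16 h at 37 C. Beta-lactamase activity was read with CCF4 substrate (405 nm excitation, 460/530 nm emission).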

[14] = target: Peroxisome proliferator-activated receptor gamma (Homo sapiens) (UniProt P37231); assay: qHTS assay for small molecule antagonists of peroxisome proliferator-activated receptor gamma signaling (AID 588537; active = well fitted inhibition curve with a large enough effect in the signal ratio, with a control signal flat, not every such curve was filed as active; the % refers to the signal ratio;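 note: reporter cells co-stimulated with 50 nM rosiglitazone agonist during compound treatment; % of control where 0% means no effect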)
Method in brief: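 PPARγ-UAS-bla HEK293 cells (3000/well) in 1% charcoal/dextran-stripped FBS are treated with compound, then stimulated with 50 nM rosiglitazone for 16 h at 37 °C. Read-out is CCF4 β-lactamase fluorescence after 2 h at RT. IC50 comes from Hill fits normalised to rosiglitazone and DMSO.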

[15] = target: Vitamin D3 receptor (Homo sapiens) (UniProt P11473); assay: qHTS assay for small molecule antagonists of vitamin D receptor signaling (AID 588541);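 note: receptor activated by calcitriol during compound treatment; series mostly up to about 77 µM; % is set by controls: 0 for no effect and ±100 for the full control effect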
Method in brief: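 VDR-UAS-bla HEK293T cells in 2% charcoal-stripped FBS were stimulated with 1-alpha,25-dihydroxyvitamin D3 (3 nM final) plus compound for 16 h at 37 C. The beta-lactamase CCF4 readout was normalized to 50 nM agonist and DMSO, and Hill fits gave IC50.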

[16] = qHTS assay for small molecule agonists of retinoid X receptor alpha signaling (AID 588544); details: HEK293T RXRa-UAS-bla, beta-lactamase reporter, 18 h; 530 nm emission;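 for activation: 0% = DMSO basal wells and 100% = reference agonist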
[17] = target: Retinoic acid receptor RXR-alpha (Homo sapiens) (UniProt P19793); assay: as above
[18] = qHTS assay for small molecule antagonists of retinoid X receptor alpha signaling (AID 588546; active = well fitted inhibition curve with a large enough effect in the signal ratio, with a control signal flat, not every such curve was filed as active; the % refers to the signal ratio); details: HEK293T RXRa-UAS-bla, beta-lactamase ratio, antagonist mode; measured here: W530 green channel, cytotoxicity proxy
Method in brief: (§2)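 Beta-lactamase reporter inhibition, read as CCF4 fluorescence ratio (ex 405, em 460/530 nm) after 2 h at RT. HEK293T UAS-bla cells, 2500/well, were stimulated with 9-cis-RA at 500 or 100 nM final alongside test compound for 18 h at 37 C.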

[19] = target: Retinoic acid receptor RXR-alpha (Homo sapiens) (UniProt P19793); assay: as above; details: HEK293T RXRa-UAS-bla, beta-lactamase ratio, antagonist mode
Method in brief: as §2

[20] = target: Thyroid hormone receptor beta (Homo sapiens) (UniProt P10828); assay: qHTS assay for small molecule antagonists of thyroid hormone receptor beta signaling (AID 588547; active = well fitted inhibition curve with a large enough effect in the signal ratio, with a control signal flat, not every such curve was filed as active; the % refers to the signal ratio); details: TR-UAS-bla HEK293, beta-lactamase ratio, antagonist mode, 18 h
Method in brief: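 TR-UAS-bla GripTite HEK293 cells in 2% charcoal/dextran FBS medium; compounds 0.59 nM to 92 uM with T3 at 0.4nM final, 18 h at 37 C. Beta-lactamase read by CCF4 fluorescence (460/530 nm); Hill fits gave IC50 and efficacy.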

[21] = qHTS assay for small molecule activators of the p53 signaling pathway (AID 651743; active = well fitted activation curve with a large enough effect in the signal ratio, not every such curve was filed as active; the % refers to the signal ratio; note: series mostly up to about 92 µM; % of control where 0% means no effect); details: HCT-116 p53RE-bla, beta-lactamase FRET ratio, 16 h; activation: stronger effect = higher value
Method in brief: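 p53RE-bla HCT-116 cells carrying a beta-lactamase reporter under p53 response elements were exposed to compounds for 16 hours at 37 C. Reporter activity read as fluorescence after 2 hours at room temperature with LiveBLAzer B/G FRET substrate.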

[22] = qHTS assay for small molecule activators of the nuclear factor-kappa B (NF-kB) signaling pathway (AID 651749; active = well fitted activation curve with a large enough effect in the signal ratio; the % refers to the signal ratio; note: series mostly up to about 77 µM; % of control where 0% means no effect); details: NF-kB-bla ME-180 cells, beta-lactamase FRET ratio, 16 h; activation: stronger effect = higher value
Method in brief: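 NF-kB-bla ME-180 cells carrying a beta-lactamase reporter under an NF-kB response element, 2,000 cells/well, exposed to compound for 16 hr at 37C; FRET-based beta-lactamase fluorescence read-out of pathway activation.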

[23] = qHTS assay for environmental chemicals that activate the Aryl hydrocarbon Receptor (AhR) signaling pathway (AID 651777; active = well fitted curve in the direction sought with a large enough effect; an effect the other way counts as inactive or inconclusive; note: % of control where 0% means no effect; nearly all actives have a fitted effect of over 15% in size); details: 1A2-DRE human hepatoma cells, luciferase, 24 h; activation: stronger effect = higher value
Method in brief: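 Stable CYP1A2 promoter/DRE-luciferase human hepatoma line treated 24 hr; One-Glo luminescence, 30 min RT.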

[24] = target: Peroxisome proliferator-activated receptor alpha (Homo sapiens) (UniProt Q07869); assay: qHTS assay for small molecule agonists of the peroxisome proliferator-activated receptor alpha (PPARalpha) signaling pathway (AID 651778; active = well fitted curve in the direction sought with a large enough effect; an effect the other way counts as inactive or inconclusive; note: % of control where 0% means no effect); details: PathHunter PPARalpha complementation, chemiluminescence, 6 h; max response: stronger effect = higher value
Method in brief: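 Enzyme-fragment complementation assay in which ligand-bound PPARalpha translocates and forms an active enzyme that generates chemiluminescence. Cells were plated overnight, exposed to compound for 6 hr at 37 C, and then given detection reagent for 60 min at room temperature.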

[25] = qHTS assay for cell viability of HEK293 cells (AID 743288; active = well fitted curve in the direction sought with a large enough effect; an effect the other way counts as inactive or inconclusive; note: % is set by controls: 0 for no effect and ±100 for the full control effect; nearly all actives have a fitted effect of over 50% in size); details: ATP luminescence (CellTiter-Glo), 18 h; max response: stronger effect = lower value
Method in brief: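 Environmental chemicals tested in qHTS format against parental HEK293 cells; 18 h treatment, 37 C; read-out ATP luminescence (CellTiter-Glo), 30 min RT development.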

[26] = qHTS assay for cell viability of the p53RE-bla HCT-116 cell line (AID 743292; active = well fitted curve in the direction sought with a large enough effect; an effect the other way counts as inactive or inconclusive; note: % is set by controls: 0 for no effect and ±100 for the full control effect; nearly all actives have a fitted effect of over 55% in size)
Method in brief: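 Readout: CellTiter-Glo luminescence after 30 min RT. Treatment: compounds in DMSO, 16 h, 37 C. Cells: CellSensor p53RE-bla HCT-116, 4,000/well, preincubated 5 h.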

[27] = target: Nuclear receptor subfamily 1 group I member 2 (Rattus norvegicus) (UniProt Q9R1A7); assay: qHTS assay for small molecule activators of the rat pregnane X receptor (rPXR) signaling pathway (AID 651751; call rule not given here; note: 0% is about no effect); details: rPXR reporter cells, luciferase (One-Glo), 24 h
[28] = qHTS assay for small molecule activators of the human pregnane X receptor (PXR) signaling pathway (AID 720659; call rule not given here; note: 0% is about no effect)

Chain of Vitamin D3 receptor (Homo sapiens) (P11473 whole entry, looked up): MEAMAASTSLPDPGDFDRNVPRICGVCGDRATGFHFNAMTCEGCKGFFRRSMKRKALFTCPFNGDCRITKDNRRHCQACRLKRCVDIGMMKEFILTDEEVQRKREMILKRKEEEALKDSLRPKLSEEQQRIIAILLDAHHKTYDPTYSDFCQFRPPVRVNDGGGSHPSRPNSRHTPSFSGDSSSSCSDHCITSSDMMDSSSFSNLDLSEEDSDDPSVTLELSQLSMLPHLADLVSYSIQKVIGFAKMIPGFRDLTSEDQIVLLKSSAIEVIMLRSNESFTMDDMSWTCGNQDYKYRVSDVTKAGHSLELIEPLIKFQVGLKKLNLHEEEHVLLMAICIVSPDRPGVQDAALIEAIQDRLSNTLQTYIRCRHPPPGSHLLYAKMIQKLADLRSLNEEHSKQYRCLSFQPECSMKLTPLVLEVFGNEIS
Chain of Bile acid receptor (Homo sapiens) (Q96RI1 whole entry, looked up): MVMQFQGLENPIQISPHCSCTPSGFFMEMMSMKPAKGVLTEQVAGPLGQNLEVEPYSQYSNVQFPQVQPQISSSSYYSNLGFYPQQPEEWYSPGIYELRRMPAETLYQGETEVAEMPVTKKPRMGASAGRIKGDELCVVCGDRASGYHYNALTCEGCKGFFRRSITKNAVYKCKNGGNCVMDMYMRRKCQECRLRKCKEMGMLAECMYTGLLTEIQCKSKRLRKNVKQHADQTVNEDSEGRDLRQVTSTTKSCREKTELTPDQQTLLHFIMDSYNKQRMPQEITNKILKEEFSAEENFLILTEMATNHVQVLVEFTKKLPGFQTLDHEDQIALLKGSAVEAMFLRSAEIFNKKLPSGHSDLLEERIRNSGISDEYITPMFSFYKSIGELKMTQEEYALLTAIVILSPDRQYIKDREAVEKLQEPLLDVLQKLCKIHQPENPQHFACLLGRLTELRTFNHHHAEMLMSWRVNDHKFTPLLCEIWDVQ
Chain of Retinoic acid receptor RXR-alpha (Homo sapiens) (P19793 whole entry, looked up): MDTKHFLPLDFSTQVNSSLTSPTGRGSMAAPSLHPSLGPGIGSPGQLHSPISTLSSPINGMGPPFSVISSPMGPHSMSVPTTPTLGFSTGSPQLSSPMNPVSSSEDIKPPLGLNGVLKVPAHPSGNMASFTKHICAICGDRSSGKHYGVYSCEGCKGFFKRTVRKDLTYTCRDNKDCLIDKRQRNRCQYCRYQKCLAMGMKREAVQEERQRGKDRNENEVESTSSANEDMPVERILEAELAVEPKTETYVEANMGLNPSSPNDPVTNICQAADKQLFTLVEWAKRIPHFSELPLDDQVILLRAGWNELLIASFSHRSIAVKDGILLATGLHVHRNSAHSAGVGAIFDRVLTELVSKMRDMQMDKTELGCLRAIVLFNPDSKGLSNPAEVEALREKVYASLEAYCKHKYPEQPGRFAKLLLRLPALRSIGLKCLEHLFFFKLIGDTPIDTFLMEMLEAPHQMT
Chain of Thyroid hormone receptor beta (Homo sapiens) (P10828 whole entry, looked up): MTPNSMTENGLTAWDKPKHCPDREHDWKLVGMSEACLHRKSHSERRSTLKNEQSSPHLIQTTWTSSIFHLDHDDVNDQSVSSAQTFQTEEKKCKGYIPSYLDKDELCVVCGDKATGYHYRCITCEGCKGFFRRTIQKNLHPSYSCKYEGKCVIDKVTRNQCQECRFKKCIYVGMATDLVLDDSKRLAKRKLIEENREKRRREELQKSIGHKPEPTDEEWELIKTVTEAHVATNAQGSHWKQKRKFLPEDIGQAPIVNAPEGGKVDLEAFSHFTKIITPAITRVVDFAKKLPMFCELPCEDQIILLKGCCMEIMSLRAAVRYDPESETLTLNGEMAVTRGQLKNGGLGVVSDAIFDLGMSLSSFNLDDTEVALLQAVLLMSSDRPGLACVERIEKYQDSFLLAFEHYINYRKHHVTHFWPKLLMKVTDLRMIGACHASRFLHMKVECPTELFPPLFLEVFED
Chain of Peroxisome proliferator-activated receptor gamma (Homo sapiens) (P37231 whole entry, looked up): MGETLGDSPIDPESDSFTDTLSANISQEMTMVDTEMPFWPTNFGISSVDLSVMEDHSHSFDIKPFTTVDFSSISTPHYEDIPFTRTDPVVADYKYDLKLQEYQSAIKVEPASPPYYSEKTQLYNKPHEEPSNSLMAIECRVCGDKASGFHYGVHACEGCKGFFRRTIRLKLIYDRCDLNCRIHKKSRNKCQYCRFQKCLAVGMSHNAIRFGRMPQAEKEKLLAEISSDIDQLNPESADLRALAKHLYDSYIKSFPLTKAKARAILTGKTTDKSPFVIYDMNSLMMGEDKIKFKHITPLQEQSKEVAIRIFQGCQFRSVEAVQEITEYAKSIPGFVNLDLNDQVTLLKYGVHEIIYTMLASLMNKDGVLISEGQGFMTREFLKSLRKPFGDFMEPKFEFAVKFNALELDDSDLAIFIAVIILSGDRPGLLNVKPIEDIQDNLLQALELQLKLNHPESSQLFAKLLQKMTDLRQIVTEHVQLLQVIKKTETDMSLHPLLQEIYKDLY
Chain of Glucocorticoid receptor (Homo sapiens) (P04150 whole entry, looked up): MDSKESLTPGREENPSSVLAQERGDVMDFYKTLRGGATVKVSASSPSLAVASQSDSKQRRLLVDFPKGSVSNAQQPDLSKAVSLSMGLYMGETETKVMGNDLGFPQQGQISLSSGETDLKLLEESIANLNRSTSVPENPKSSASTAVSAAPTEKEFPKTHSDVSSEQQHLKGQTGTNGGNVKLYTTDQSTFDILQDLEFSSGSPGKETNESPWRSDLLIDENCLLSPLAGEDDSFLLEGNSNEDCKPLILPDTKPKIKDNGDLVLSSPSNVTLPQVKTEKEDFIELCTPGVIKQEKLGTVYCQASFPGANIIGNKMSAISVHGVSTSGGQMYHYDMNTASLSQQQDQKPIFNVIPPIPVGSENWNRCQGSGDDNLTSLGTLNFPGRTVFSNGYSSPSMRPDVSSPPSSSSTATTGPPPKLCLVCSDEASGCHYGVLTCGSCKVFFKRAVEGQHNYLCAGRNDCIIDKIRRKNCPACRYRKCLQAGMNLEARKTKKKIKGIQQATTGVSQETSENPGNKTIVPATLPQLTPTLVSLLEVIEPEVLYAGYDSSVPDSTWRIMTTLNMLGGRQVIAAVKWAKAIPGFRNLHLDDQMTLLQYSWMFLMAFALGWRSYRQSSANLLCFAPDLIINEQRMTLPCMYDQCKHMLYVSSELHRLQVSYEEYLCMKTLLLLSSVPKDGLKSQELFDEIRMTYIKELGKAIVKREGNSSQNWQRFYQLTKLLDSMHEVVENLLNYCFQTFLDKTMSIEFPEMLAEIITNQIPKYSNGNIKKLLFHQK
Chain of Peroxisome proliferator-activated receptor delta (Homo sapiens) (Q03181 whole entry, looked up): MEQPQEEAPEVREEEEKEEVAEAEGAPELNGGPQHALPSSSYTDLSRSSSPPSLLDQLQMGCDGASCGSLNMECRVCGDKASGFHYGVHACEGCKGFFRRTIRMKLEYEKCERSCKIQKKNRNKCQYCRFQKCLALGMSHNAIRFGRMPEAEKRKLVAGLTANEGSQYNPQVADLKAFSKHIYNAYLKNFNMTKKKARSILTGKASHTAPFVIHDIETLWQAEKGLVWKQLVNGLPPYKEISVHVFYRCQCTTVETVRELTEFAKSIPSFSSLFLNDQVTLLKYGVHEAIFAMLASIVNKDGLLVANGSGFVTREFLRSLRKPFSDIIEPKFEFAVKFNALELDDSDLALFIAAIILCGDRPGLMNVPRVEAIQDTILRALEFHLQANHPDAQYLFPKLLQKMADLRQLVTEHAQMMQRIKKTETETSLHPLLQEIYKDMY
Chain of Peroxisome proliferator-activated receptor alpha (Homo sapiens) (Q07869 whole entry, looked up, the tested form may be a part): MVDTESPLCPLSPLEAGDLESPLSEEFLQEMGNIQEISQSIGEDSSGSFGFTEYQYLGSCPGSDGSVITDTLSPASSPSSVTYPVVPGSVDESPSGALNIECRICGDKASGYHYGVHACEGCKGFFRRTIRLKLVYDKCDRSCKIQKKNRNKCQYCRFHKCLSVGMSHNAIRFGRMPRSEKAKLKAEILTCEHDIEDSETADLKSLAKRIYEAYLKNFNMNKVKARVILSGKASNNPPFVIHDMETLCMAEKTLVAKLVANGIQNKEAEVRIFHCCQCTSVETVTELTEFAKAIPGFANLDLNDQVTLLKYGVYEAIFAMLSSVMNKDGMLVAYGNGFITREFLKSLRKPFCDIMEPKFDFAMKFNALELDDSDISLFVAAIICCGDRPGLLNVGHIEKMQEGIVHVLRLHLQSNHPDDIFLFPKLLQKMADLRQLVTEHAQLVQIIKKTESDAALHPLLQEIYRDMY
Chain of Androgen receptor (Homo sapiens) (P10275 whole entry, looked up): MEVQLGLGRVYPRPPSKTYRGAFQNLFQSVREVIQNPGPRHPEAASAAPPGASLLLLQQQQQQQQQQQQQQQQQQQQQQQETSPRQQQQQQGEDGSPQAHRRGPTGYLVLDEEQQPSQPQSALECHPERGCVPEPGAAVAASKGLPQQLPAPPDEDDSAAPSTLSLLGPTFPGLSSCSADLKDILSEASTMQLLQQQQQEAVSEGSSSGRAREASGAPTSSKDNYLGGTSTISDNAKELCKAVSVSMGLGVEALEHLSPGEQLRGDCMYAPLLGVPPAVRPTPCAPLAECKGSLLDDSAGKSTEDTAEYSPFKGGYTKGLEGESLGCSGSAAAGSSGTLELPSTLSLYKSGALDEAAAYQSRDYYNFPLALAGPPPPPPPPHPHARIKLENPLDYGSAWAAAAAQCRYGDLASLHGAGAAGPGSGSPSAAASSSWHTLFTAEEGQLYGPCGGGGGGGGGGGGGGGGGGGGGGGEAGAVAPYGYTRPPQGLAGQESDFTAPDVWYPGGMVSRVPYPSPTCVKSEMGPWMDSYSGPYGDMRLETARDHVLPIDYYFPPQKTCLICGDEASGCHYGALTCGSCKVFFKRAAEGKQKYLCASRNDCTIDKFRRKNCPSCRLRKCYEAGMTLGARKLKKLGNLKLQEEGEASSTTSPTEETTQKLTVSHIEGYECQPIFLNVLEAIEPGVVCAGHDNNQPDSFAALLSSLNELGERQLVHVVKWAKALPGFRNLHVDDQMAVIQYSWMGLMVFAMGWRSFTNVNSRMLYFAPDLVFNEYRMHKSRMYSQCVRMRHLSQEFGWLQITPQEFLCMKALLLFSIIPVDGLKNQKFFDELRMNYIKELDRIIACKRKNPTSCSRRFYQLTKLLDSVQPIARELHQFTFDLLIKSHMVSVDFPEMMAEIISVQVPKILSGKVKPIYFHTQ

Structure (SMILES): c1ccc2c(c1)c1cccc3ccc4cccc2c4c31
- activation [1]: 7.55% (inactive)
- activation [2]: -3.29% (inactive) and 7.3% (inactive)
- outcome [3]: inactive
- Potency [4]: inactive
- Potency [5]: 6.86 µM (active)
- Potency [6]: 29.8 µM (active)
- Potency [7]: inactive

Structure (SMILES): CCCCCCCCCCCC#N
- Potency [8]: inactive
- activation [2]: -2.48% (inactive)
- activation [9]: -5.17% (inactive)
- Potency [10]: inactive
- max response [11]: -15.4%
- Potency [12]: inactive
- Potency [13]: inactive
- Potency [14]: inactive
- Potency [15]: inactive
- outcome [3]: inactive
- max response [16]: 7.65%
- Potency [17]: inactive
- max response [18]: -6.71%
- max response [19]: 4.86% (inactive)
- activity change % (negative = inhibition) [20]: 16.2% (inactive)
- Potency [5]: inactive
- activation [21]: 0.106% (inactive)
- activation [22]: -0.827% (inactive)
- activation [23]: 1.84% (inactive)
- max response [24]: -0.162% (inactive)
- Potency [7]: inactive
- max response [25]: -1.15% (inactive)
- Potency [26]: inactive
- max response [27]: 0.164% (inactive)
- outcome [28]: inactive
